Assay results reported in PubChem BioAssay (NCATS).
Results filed as inconclusive are left out. Values without a mark were called inactive. Active and inactive are the calls of the source. Calls come from the whole dose curve; as a rule, active = well fitted curve in the direction sought with a large enough effect; inconclusive = small, poorly fitted or top-dose-only effect, or another doubt; inactive = no such curve, though single readings can be large; an effect the other way counts as inactive or inconclusive.

Test: Quantitative High-Throughput drug screen in 47 multiple myeloma cell lines against the NCATS MIPE library collection: JIM3_ECACC cell viability assay (AID 1918963; note: nearly all actives have a fitted effect of over 35% in size;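 for viability, percent of control: 100% = DMSO-only wells and 0% = media-only wells without cells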)
Details: JIM3 myeloma viability, CellTiter-Glo ATP, 48 h; series mostly up to 45.8 µM; viability, percent of control: at the top concentration
Method in brief: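 Approved and investigational drugs from MIPE 4.0 were added by pin tool to 500 cells per well. After 48 hours at 37C, ATP-based CellTiter-Glo luminescence indicated remaining viability.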
Potency is the fitted concentration of half-maximal effect.

| Compound | Potency | viability, percent of control |
| --- | --- | --- |
| Cc1cc(CS(=O)(=O)c2ccccc2)cc(OCc2ccc(CN3CCC[C@H]3CO)cc2)c1 | 20.9 µM (active) | – |
| Cc1cccc(Nc2nc(N[C@@H]3CCCC[C@H]3N)ncc2C(N)=O)c1 | 16.6 µM (active) | – |
| CC(C)(F)C[C@H](N[C@@H](c1ccc(-c2ccc(S(C)(=O)=O)cc2)cc1)C(F)(F)F)C(=O)NC1(C#N)CC1 | 0.0833 µM (active) | – |
| C[C@]12CC[C@@H]3c4ccc(O)cc4CC[C@H]3[C@H]1[C@@H](O)[C@@H](O)[C@H]2O | – | 131% |
| FC(F)(F)c1ccc(C=Cc2nc(COc3ccc(CCCCn4ccnn4)cc3)co2)cc1 | 0.332 µM (active) | – |
| Cc1nc(NC(=O)N2CCC[C@@H]2C(N)=O)sc1-c1csc(C(C)(C)C)n1 | 5.9 µM (active) | – |
| OC(c1cc(C(F)(F)F)nc2c(C(F)(F)F)cccc12)C1CCCCN1 (stereo not drawn) | 18.7 µM (active) | – |
| CN1CC(=O)NC1=NC(=O)Nc1cccc(Cl)c1 | 13.2 µM (active) | – |
| CCC(=O)NCC[C@@H]1CCc2ccc3c(c21)CCO3 | 13.2 µM (active) | – |
| CC1=C(CC(=O)O)c2cc(F)ccc2C1=Cc1ccc(S(C)=O)cc1 (stereo not drawn) | 13.2 µM (active) | – |
| COc1cc2c(cc1OC)CC(=O)N(CCCN(C)C[C@H]1Cc3cc(OC)c(OC)cc31)CC2 | – | 95.5% |
| Oc1cc(O)cc(C=Cc2ccc(O)c(O)c2)c1 | 14.8 µM (active) | – |
| CC(C)n1c(C=C[C@H](O)C[C@H](O)CC(=O)O)c(-c2ccc(F)cc2)c2ccccc21 | 16.6 µM (active) | – |
| CCC[C@@H](NC(=O)[C@@H]1[C@H]2CCC[C@@H]2CN1C(=O)[C@@H](NC(=O)[C@@H](NC(=O)c1cnccn1)C1CCCCC1)C(C)(C)C)C(=O)C(=O)NC1CC1 | 20.9 µM (active) | – |
| O=C(NC[C@H](O)CO)c1ccncc1Nc1ccc(I)cc1F | 14.8 µM (active) | – |
| Cc1ccc(NC(=O)Nc2cc(C(F)(F)F)ccc2F)cc1Nc1ccc2c(c1)NC(=O)C2=Cc1ccc[nH]1 | 4.18 µM (active) | – |
| CN1[C@H]2CC[C@H]1CC(OC(=O)c1c[nH]c3ccccc13)C2 (stereo partly drawn) | – | 92.6% |
| CCC(=C(CC)c1ccc(O)cc1)c1ccc(O)cc1 | – | 109% |
| COc1ccnc(CS(=O)c2nc3ccc(OC(F)F)cc3[nH]2)c1OC (stereo not drawn) | – | 102% |
| C[C@@H]1CC=CC=CC=CC=C[C@@H](O[C@@H]2O[C@H](C)[C@@H](O)[C@H](N)[C@H]2O)C[C@@H]2O[C@](O)(C[C@@H](O)C[C@@H]3O[C@@H]3C=CC(=O)O1)C[C@H](O)[C@@H]2C(=O)O | 5.9 µM (active) | – |
| CC(C)c1c(C(=O)Nc2ccccc2)c(-c2ccccc2)c(-c2ccc(F)cc2)n1CC[C@H](O)C[C@@H](O)CC(=O)O | 14.8 µM (active) | – |
| NC[C@H]1O[C@H](O[C@@H]2[C@@H](O)[C@@H](O[C@H]3O[C@H](CO)[C@@H](O)[C@H](N)[C@@H]3O)[C@H](N)C[C@@H]2N)[C@H](O)[C@@H](O)[C@H]1O | – | 120% |
| COc1nccc(-c2c(-c3ccc(F)cc3)ncn2C2CCC(O)CC2)n1 (stereo not drawn) | – | 94.5% |
| CC1(COc2ccc3c(c2)ncn3-c2ccc3cccc(N4CCC(N)CC4)c3n2)COC1 | 0.0118 µM (active) | – |

Test: Quantitative High-Throughput drug screen in 47 multiple myeloma cell lines against the NCATS MIPE library collection: JIM1_ECACC cell viability assay (AID 1918964)
Details: JIM1 myeloma viability, CellTiter-Glo ATP luminescence, 48 h; series mostly up to 45.8 µM; viability (% of DMSO): at the top concentration
Method in brief: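 Steps: seed 500 cells per well; pin-transfer MIPE 4.0 library; incubate 48 h at 37C, 5% CO2, humidified; add CellTiter-Glo, 5 min room temperature; read luminescence.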

| Compound | Potency | viability (% of DMSO) |
| --- | --- | --- |
| Cc1cccc(Nc2nc(N[C@@H]3CCCC[C@H]3N)ncc2C(N)=O)c1 | 5.9 µM (active) | – |
| FC(F)(F)c1ccc(C=Cc2nc(COc3ccc(CCCCn4ccnn4)cc3)co2)cc1 | 0.0074 µM (active) | – |
| CC[C@H](C)n1cc(C)c2c(C(=O)NCc3c(C)cc(C)[nH]c3=O)cc(-c3ccc(N4CCNCC4)nc3)cc21 | – | 127% |
| Cc1nc(NC(=O)N2CCC[C@@H]2C(N)=O)sc1-c1csc(C(C)(C)C)n1 | 1.32 µM (active) | – |
| OC(c1cc(C(F)(F)F)nc2c(C(F)(F)F)cccc12)C1CCCCN1 (stereo not drawn) | 16.6 µM (active) | – |
| Oc1cc(O)cc(C=Cc2ccc(O)c(O)c2)c1 | 16.6 µM (active) | – |
| CC(C)n1c(C=C[C@H](O)C[C@H](O)CC(=O)O)c(-c2ccc(F)cc2)c2ccccc21 | 7.43 µM (active) | – |
| O=C(NC[C@H](O)CO)c1ccncc1Nc1ccc(I)cc1F | 2.35 µM (active) | – |
| Cc1ccc(NC(=O)Nc2cc(C(F)(F)F)ccc2F)cc1Nc1ccc2c(c1)NC(=O)C2=Cc1ccc[nH]1 | 4.18 µM (active) | – |
| CN1[C@H]2CC[C@H]1CC(OC(=O)c1c[nH]c3ccccc13)C2 (stereo partly drawn) | – | 123% |
| CCC(=C(CC)c1ccc(O)cc1)c1ccc(O)cc1 | 16.6 µM (active) | – |
| Cc1c(-c2cccc3c(CCCOc4cccc5ccccc45)c(C(=O)O)n(Cc4cccnc4)c23)c(COc2ccc(N3CCN([S+](=O)([O-])N(C)C)CC3)cc2)nn1C | – | 82.8% |
| C[C@@H]1CC=CC=CC=CC=C[C@@H](O[C@@H]2O[C@H](C)[C@@H](O)[C@H](N)[C@H]2O)C[C@@H]2O[C@](O)(C[C@@H](O)C[C@@H]3O[C@@H]3C=CC(=O)O1)C[C@H](O)[C@@H]2C(=O)O | – | 96% |
| N#Cc1c(N(CC(=O)O)CC(=O)O)sc(C(=O)O)c1CC(=O)O | 5.9 µM (active) | – |
